PMC4336329 (PLoS ONE, 2015)
Screen size: about 310,000 compounds; about 14,000 (4.5%) showed an effect of 50% or more. Effects have a minus sign here. The sample as a whole holds a higher share of strong results than the screen did.
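Further: peak tail current of the secondary pulse compared with the same well before compound.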

What follows are compounds tested against human ether-à-go-go-related gene (hERG) potassium channel (human, UniProt Q12809) (assay: primary screen, population patch clamp on CHO cells stably expressing hERG; higher = less effect of the substance).
Chain of human ether-à-go-go-related gene (hERG) potassium channel (Q12809 whole entry, looked up): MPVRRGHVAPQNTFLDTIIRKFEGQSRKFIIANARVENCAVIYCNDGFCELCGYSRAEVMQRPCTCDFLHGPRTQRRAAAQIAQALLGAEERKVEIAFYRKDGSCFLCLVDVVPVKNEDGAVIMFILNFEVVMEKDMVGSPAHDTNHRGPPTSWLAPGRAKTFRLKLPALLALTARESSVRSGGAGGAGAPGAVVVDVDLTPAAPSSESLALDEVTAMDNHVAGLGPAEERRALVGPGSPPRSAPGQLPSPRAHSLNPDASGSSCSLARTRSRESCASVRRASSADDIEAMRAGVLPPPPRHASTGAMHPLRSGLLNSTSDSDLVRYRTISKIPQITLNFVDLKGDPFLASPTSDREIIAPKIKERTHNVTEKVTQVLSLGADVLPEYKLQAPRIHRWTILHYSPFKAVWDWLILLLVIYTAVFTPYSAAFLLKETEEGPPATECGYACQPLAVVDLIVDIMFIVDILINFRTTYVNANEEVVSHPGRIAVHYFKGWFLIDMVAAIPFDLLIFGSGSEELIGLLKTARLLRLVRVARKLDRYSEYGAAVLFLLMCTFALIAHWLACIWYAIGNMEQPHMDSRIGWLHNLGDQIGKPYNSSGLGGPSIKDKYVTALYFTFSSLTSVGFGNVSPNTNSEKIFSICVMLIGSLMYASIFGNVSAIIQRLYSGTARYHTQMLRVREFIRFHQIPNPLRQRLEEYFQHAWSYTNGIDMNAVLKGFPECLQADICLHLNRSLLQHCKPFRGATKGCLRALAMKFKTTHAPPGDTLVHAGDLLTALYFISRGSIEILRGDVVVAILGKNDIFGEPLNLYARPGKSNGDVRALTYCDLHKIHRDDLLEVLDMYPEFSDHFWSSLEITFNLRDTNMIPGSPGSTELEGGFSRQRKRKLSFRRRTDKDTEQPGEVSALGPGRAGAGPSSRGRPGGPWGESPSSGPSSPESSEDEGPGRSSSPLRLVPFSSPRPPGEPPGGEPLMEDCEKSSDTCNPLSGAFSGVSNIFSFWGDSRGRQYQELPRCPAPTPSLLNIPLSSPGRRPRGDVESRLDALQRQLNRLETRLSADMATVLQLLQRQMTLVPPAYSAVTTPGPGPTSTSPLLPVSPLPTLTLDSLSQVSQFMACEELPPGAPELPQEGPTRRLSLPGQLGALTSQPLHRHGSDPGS
With `O=C(COC(=O)c1cccc(S(=O)(=O)N2CCOCC2)c1)Nc1ncc(Cl)cc1Cl` the “hERG current change (%, negative = inhibition) at 10uM” value was -13.4%. `Fc1cnc(Cl)nc1N1CCN(c2ccccc2)CC1` was tested, and the “hERG current change (%, negative = inhibition) at 10uM” value was -17.4%. In the case of `COc1cc(NC(=O)NS(=O)(=O)c2ccc(C)cc2)cc(OC)c1`, the “hERG current change (%, negative = inhibition) at 10uM” value is reported as -1.04%. In the case of `Cc1ccc(S(=O)(=O)N(C)c2ccc(C(=O)NCCc3ccccc3)cc2)cc1`, the “hERG current change (%, negative = inhibition) at 10uM” value is reported as -6.94%. In the case of `OCCC1CN(Cc2nc3ccc(F)cc3[nH]2)CCN1C1CCCC1` (centres unmarked), the “hERG current change (%, negative = inhibition) at 10uM” value is reported as -15.9%. With `CCSc1nnc(SCC(=O)N2CCN(C(=O)c3ccco3)CC2)s1` the “hERG current change (%, negative = inhibition) at 10uM” value was -33.4%. With `O=C(Nc1nc2ccccc2n1CCN1CCCCC1)c1ccc(Cl)cc1` the “hERG current change (%, negative = inhibition) at 10uM” value was -13.2%. In the case of `Nc1ccccc1SCC1CSc2nc3ccccc3c(=O)n21` (centres unmarked), the “hERG current change (%, negative = inhibition) at 10uM” value is reported as -45.2%. For `COc1ccc(S(=O)(=O)N2CCOC23CCN(S(=O)(=O)c2ccccc2)CC3)cc1`, the “hERG current change (%, negative = inhibition) at 10uM” value was 8.72%. For `CCc1cccc(CC)c1NC(=O)C1CN(S(=O)(=O)c2ccccc2)CCN1S(=O)(=O)c1ccccc1` (centres unmarked), the “hERG current change (%, negative = inhibition) at 10uM” value was 9.16%. `CCOC(=O)Nc1ccc2c(c1)N(C(=O)OC)c1ccccc1CC2` was tested, and the “hERG current change (%, negative = inhibition) at 10uM” value was -2.44%. In the case of `O=C1CC(=O)N(c2ccccc2)C(=O)N1c1ccccc1`, the “hERG current change (%, negative = inhibition) at 10uM” value is reported as 2.76%. In the case of `CCc1ccc(/C=N/NC(=O)c2cc(-c3ccccc3OC)nc3ccccc23)s1`, the “hERG current change (%, negative = inhibition) at 10uM” value is reported as 9.69%. With `CCCC(=O)N1CCN(c2ccc([N+](=O)[O-])cc2Cl)CC1` the “hERG current change (%, negative = inhibition) at 10uM” value was -52.2%. With `Cc1cccc(NC(=O)N2CCN(Cc3ccc(Cl)cc3)CC2)c1` the “hERG current change (%, negative = inhibition) at 10uM” value was -50.7%. For `COc1ccc([N+](=O)[O-])cc1NC(=O)COC(=O)Cc1cc(OC)c(OC)c(OC)c1`, the “hERG current change (%, negative = inhibition) at 10uM” value was -17.8%. For `CCC1CCCCN1c1nc2c(C=O)c(C)nn2c2ccccc12` (centres unmarked), the “hERG current change (%, negative = inhibition) at 10uM” value was -12%. For `O=C(CCCOc1ccccc1)NCCc1ccccc1`, the “hERG current change (%, negative = inhibition) at 10uM” value was -3.36%. With `CCCCCCCSc1cc(OC)c(CCNC)cc1OC.O=C(O)/C=C\C(=O)O` the “hERG current change (%, negative = inhibition) at 10uM” value was -41.3%. `Cc1ccccc1CN1CCN(C(=O)c2cc(-c3ccncc3)nc3ccccc23)CC1` was tested, and the “hERG current change (%, negative = inhibition) at 10uM” value was -76.7%. For `COc1cccc(CC2(CO)CCCN(Cc3ccccc3-c3ccco3)C2)c1` (centres unmarked), the “hERG current change (%, negative = inhibition) at 10uM” value was -75.8%. For `COc1ccc(C(CCNCc2ccc(N(C)C)cc2)c2ccccc2OC)cc1` (centres unmarked), the “hERG current change (%, negative = inhibition) at 10uM” value was -71.1%. `O=C(c1ccccn1)N(Cc1ccco1)C1(C(=O)NC2CCCCC2)CCCCC1` was tested, and the “hERG current change (%, negative = inhibition) at 10uM” value was 10.9%. `Cc1n[nH]c(C)c1S(=O)(=O)N1CCCC(C(=O)N2CCN(c3ccc(Cl)cc3)CC2)C1` (centres unmarked) was tested, and the “hERG current change (%, negative = inhibition) at 10uM” value was -75.1%. `COc1ccc(Cl)cc1NC(=S)NCc1cccnc1` was tested, and the “hERG current change (%, negative = inhibition) at 10uM” value was -15.3%. `Cc1nc2ccc(S(=O)(=O)N(C)CC(=O)N3CCc4ccccc4C3)cc2s1` was tested, and the “hERG current change (%, negative = inhibition) at 10uM” value was -53.2%. `CC(=O)N1c2ccc(S(=O)(=O)N3CCCC3C(=O)NCc3ccccc3Cl)cc2CC1C` (centres unmarked) was tested, and the “hERG current change (%, negative = inhibition) at 10uM” value was -40%. For `O=C(CSc1nnc(-c2cccnc2)n1-c1ccccc1)Nc1ccccc1`, the “hERG current change (%, negative = inhibition) at 10uM” value was -76.3%. `CC(C)Nc1cc(C(C)(C)C)nc2c(-c3ccccc3)cnn12` was tested, and the “hERG current change (%, negative = inhibition) at 10uM” value was 8.72%. For `O=C(NCCCN1CCOCC1)c1ccccc1NS(=O)(=O)c1ccc(F)cc1`, the “hERG current change (%, negative = inhibition) at 10uM” value was -41.5%. With `CCC(C)C(=O)Nc1ccc([N+](=O)[O-])cc1OC` (centres unmarked) the “hERG current change (%, negative = inhibition) at 10uM” value was 4.15%. `Cc1cccc(C(=O)Nc2ccccc2SCC2CSc3nc4ccccc4c(=O)n32)c1` (centres unmarked) was tested, and the “hERG current change (%, negative = inhibition) at 10uM” value was -80.4%. `O=C(NCc1nc2ccccc2[nH]1)C1=C[C@H](c2ccccc2)C[C@H](OCc2ccc(CO)cc2)O1` was tested, and the “hERG current change (%, negative = inhibition) at 10uM” value was -13.6%. With `O=C(Nc1cccc(C(F)(F)F)c1)NC1CCN(S(=O)(=O)c2ccc(F)cc2)CC1` the “hERG current change (%, negative = inhibition) at 10uM” value was 12.2%. With `COCCNC(=O)CN1CCN(S(=O)(=O)c2ccc3c(c2)CCCC3)CC1` the “hERG current change (%, negative = inhibition) at 10uM” value was -7.28%. With `CCCC(c1nnnn1C1CCCCC1)N1CCN(C2CCCC2)CC1.Cl` (centres unmarked) the “hERG current change (%, negative = inhibition) at 10uM” value was -46.4%. In the case of `O=C(NCCN1CCOCC1)c1cccc(S(=O)(=O)N2CCCC2)c1`, the “hERG current change (%, negative = inhibition) at 10uM” value is reported as 6.43%. With `Cc1cccc(-n2cnc3cc(C(=O)N4CCc5ccccc54)ccc32)c1` the “hERG current change (%, negative = inhibition) at 10uM” value was -61.5%. `CC(C(=O)Nc1cccc(Br)c1)c1ccc([N+](=O)[O-])cc1` (centres unmarked) was tested, and the “hERG current change (%, negative = inhibition) at 10uM” value was -47.3%. For `CCOCCCn1c(=NC(C)=O)c(C#N)cc2c(=O)n3ccccc3nc21`, the “hERG current change (%, negative = inhibition) at 10uM” value was -15.4%. In the case of `CCc1nnc(NC(=O)CSc2nnc(-c3ccco3)n2CCOC)s1`, the “hERG current change (%, negative = inhibition) at 10uM” value is reported as 9.29%. For `COc1cccc(CN2CCCC(C(=O)N3CCCCC3)C2)c1OC.O=C(O)C(=O)O` (centres unmarked), the “hERG current change (%, negative = inhibition) at 10uM” value was -26.3%. With `CCOc1ccc(C(=O)Nc2nnc(S(=O)(=O)N(C)Cc3ccco3)s2)cc1` the “hERG current change (%, negative = inhibition) at 10uM” value was 9.14%. With `O=C(O)Cc1ccc(NC(=O)c2cnccn2)cc1` the “hERG current change (%, negative = inhibition) at 10uM” value was 26.1%. For `COc1ccc(N(CC(=O)N2CCc3ccccc3C2)S(C)(=O)=O)cc1Cl`, the “hERG current change (%, negative = inhibition) at 10uM” value was -25.7%. In the case of `COc1ccc(C(=O)Nc2nnc(C)s2)cc1S(=O)(=O)N1CCOCC1`, the “hERG current change (%, negative = inhibition) at 10uM” value is reported as -14%. In the case of `COc1ccccc1N1CCN(c2ncnc3c2oc2ccccc23)CC1`, the “hERG current change (%, negative = inhibition) at 10uM” value is reported as 6.73%. `O=C(NCCc1cccc(F)c1)[C@@H]1CSC2c3ccccc3C(=O)N21` (some centres unmarked) was tested, and the “hERG current change (%, negative = inhibition) at 10uM” value was -13.9%. `CN1CCc2c(OCC(=O)NC3CCCCC3)cccc2C1=O` was tested, and the “hERG current change (%, negative = inhibition) at 10uM” value was 13.6%. `Cc1ccccc1NC(=O)C(C)N1C(=O)c2ccccc2C1=O` (centres unmarked) was tested, and the “hERG current change (%, negative = inhibition) at 10uM” value was 14.7%. With `Cn1c(SCc2nc(-c3ccccc3)no2)nnc1-c1cccs1` the “hERG current change (%, negative = inhibition) at 10uM” value was -2.11%. With `N#Cc1ccsc1NC(=O)C1CCN(C(=O)c2ccc(Cl)cc2)CC1` the “hERG current change (%, negative = inhibition) at 10uM” value was -73.2%. With `COC(C)(C)[C@H](O)COc1c2ccoc2cc2oc(=O)ccc12` the “hERG current change (%, negative = inhibition) at 10uM” value was 11.2%.
